Measured values published in PubChem BioAssay (EPA / NIEHS).
“And” between values parts separate entries of the source, which are not always exact repeats. Equal values may be shown once. Results filed as inconclusive are left out. More than one record can exist for a structure, and the calls need not agree. The source made the active and inactive calls. The calls were made as follows, unless noted: active = hit-call score of the fitted dose curve at least 0.9, where 1 is the maximum; inactive = score below 0.9.

Key:
[1] = BSK_BT_Bcell_Proliferation: Viability Assessment in the BioMAP Diversity Plus: BT Assay for B cell Proliferation (AID 2284227); details: primary human B cells with PBMC
Outline: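 Using a human primary B cell–PBMC co-culture, the assay measures total protein by sulforhodamine B absorbance as a gauge of proliferation after 72 h. Analysis followed the positive fitting direction with DMSO as baseline.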

[2] = read-out: Interleukin 6 (IL6), IL6 (gene 3569); assay: BSK_BT_xIL6: BioMAP Diversity Plus: BT Assay for Interleukin 6 (IL6) Biomarker Activity (AID 2284228); details: primary human B cells with PBMC
Outline: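 Human B cell/PBMC co-culture; secreted IL-6 quantified by Luminex xMAP 24 h after chemical dosing, fitted relative to DMSO. Parallel PBMC viability by Alamar Blue after 1 h pretreatment, 20 ng/mL SEB and TSST-1, 90 h incubation.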

[3] = read-out: Tumor necrosis factor (Homo sapiens) (UniProt P01375); assay: BSK_BT_xTNFa: BioMAP Diversity Plus: BT Assay for Tumor necrosis factor alpha (TNF-alpha) Biomarker Activity (AID 2284230); details: primary human B cells with PBMC
Outline: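 Endpoint derived in the positive direction versus DMSO vehicle. Cells: B cells together with PBMC, exposed 24 h before TNF-alpha in the medium was read on the Luminex xMAP platform.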

[4] = read-out: Vascular cell adhesion molecule 1 (VCAM1), VCAM1 (gene 7412); assay: BSK_MyoF_VCAM1: BioMAP Diversity Plus: MyoF Assay for Vascular cell adhesion molecule 1 (VCAM1) Biomarker Activity (AID 2284231); details: primary human lung fibroblasts
Outline: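 Primary human lung fibroblasts (BioMAP MyoF system) dosed with chemical, VCAM-1 measured by ELISA 24 hours later. Fitted in the positive direction against DMSO; parallel SRB staining assessed cytotoxicity.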

[5] = read-out: Collagen I, COL1A1 (gene 1277); assay: BSK_MyoF_CollagenI: BioMAP Diversity Plus: MyoF Assay for Collagen I Biomarker Activity (AID 2284238); details: primary human lung fibroblasts
Outline: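 Primary human lung fibroblasts (MyoF system) treated 24 h; Collagen I quantified by ELISA and fitted in positive direction against DMSO. Parallel SRB total-protein staining assessed overt cytotoxicity.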

[6] = read-out: Collagen III, COL3A1 (gene 1281); assay: BSK_MyoF_CollagenIII: BioMAP Diversity Plus: MyoF Assay for Collagen III Biomarker Activity (AID 2284239); details: primary human lung fibroblasts
Outline: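 Primary human lung fibroblasts (BioMAP MyoF system) exposed 24 h. Collagen III measured by ELISA; positive-direction fit relative to DMSO.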

[7] = CCTE_Mundy_HCI_hNP1_Casp3_7: CCTE's Caspase-Glo 3/7 Assay in human neuroprogenitor cells for Apoptosis, Mundy Lab (AID 2284240)
Outline: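 Luminescent caspase-3/7 readout, 26.5 h post-dose, in human neural progenitor cells from WA09 embryonic stem cells. Cells grew 40–44 h at 37 °C, 5% CO2 before chemical addition. Activity analysed as signal increase over DMSO baseline.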

[8] = CCTE_Mundy_HCI_hNP1_CellTiter: CCTE's Cell Titer-Glo 2 Assay in human neuroprogenitor cells for Viability, Mundy Lab (AID 2284241; active = hit-call score of the fitted dose curve at least 0.9, where 1 is the maximum)
Outline: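 Viability read as luminescent ATP content (CellTiter-Glo, 30 min room temperature) twenty-four hours after dosing, relative to DMSO. Cells: WA09-derived hNP1 neuroprogenitors on poly-L-ornithine/laminin, plated 40 to 44 hours before chemical.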

[9] = read-out: Interleukin 17F (IL17F), IL17F (gene 112744); assay: BSK_BT_xIL17F: BioMAP Diversity Plus: BT Assay for Interleukin 17F (IL17F) Biomarker Activity (AID 2284243); details: primary human B cells with PBMC
Outline: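 Human PBMC co-cultured with B cells, compound exposure 24 h; secreted IL-17F quantified by Luminex xMAP, referenced to DMSO control. PBMC viability measured in parallel by Alamar Blue reduction.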

[10] = read-out: Actin alpha 1 (ACTA1), ACTA1 (gene 58); assay: BSK_MyoF_ACTA1: BioMAP Diversity Plus: MyoF Assay for Actin alpha 1 (ACTA1) Biomarker Activity (AID 2284244); details: primary human lung fibroblasts
Outline: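 MyoF fibroblast system (human lung); a-SMA quantified via ELISA at 24 h; DMSO-normalised, gain-of-signal endpoint.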

[11] = read-out: Interleukin 2 (IL2), IL2 (gene 3558); assay: BSK_BT_xIL2: BioMAP Diversity Plus: BT Assay for Interleukin 2 (IL2) Biomarker Activity (AID 2284245); details: primary human B cells with PBMC
Outline: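 Co-cultures of primary human B cells and PBMC are treated with chemical and sampled at 24 h. IL-2 secretion is quantified by Luminex xMAP, with DMSO-treated wells as baseline.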

[12] = read-out: Basic fibroblast growth factor (bFGF), FGF2 (gene 2247); assay: BSK_MyoF_bFGF: BioMAP Diversity Plus: MyoF Assay for Basic fibroblast growth factor (bFGF) Biomarker Activity (AID 2284246); details: primary human lung fibroblasts
Outline: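 Fibroblasts from human lung, 24 h dosing. bFGF by ELISA; gain of signal over DMSO.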

[13] = read-out: Collagen IV, COL4A1 (gene 1282); assay: BSK_MyoF_CollagenIV: BioMAP Diversity Plus: MyoF Assay for Collagen IV Biomarker Activity (AID 2284247); details: primary human lung fibroblasts
Outline: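 Lung fibroblasts (human primary) treated with chemicals were assayed after 24 h for Collagen IV using an ELISA, with DMSO serving as negative control and baseline for a positive-direction fit.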

[14] = read-out: Monokine induced gamma interferon (MIG), CXCL9 (gene 4283); assay: BSK_KF3CT_MIG: BioMAP Diversity Plus: KF3CT Assay for Monokine induced gamma interferon (MIG) Biomarker Activity (AID 2284248); details: primary human keratinocytes with fibroblasts
Outline: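 Human keratinocyte–foreskin fibroblast co-culture; MIG measured by ELISA 24 h after chemical dosing, fitted upward versus DMSO. Cytotoxicity was assessed in parallel cultures by SRB total-protein staining read at 560 nm.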

[15] = read-out: Vascular cell adhesion molecule 1 (VCAM1), VCAM1 (gene 7412); assay: BSK_BF4T_VCAM1: BioMAP Diversity Plus: BF4T Assay for Vascular cell adhesion molecule 1 (VCAM1) Biomarker Activity (AID 2284249); details: primary human bronchial epithelial cells with fibroblasts
Outline: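 Cell-surface VCAM-1 quantified by ELISA after 24 h chemical exposure of human bronchial epithelial/dermal fibroblast co-cultures, with SRB staining in parallel wells for cytotoxicity; DMSO baseline, positive-direction fitting.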

[16] = read-out: Collagen I, COL1A1 (gene 1277); assay: BSK_hDFCGF_CollagenI: BioMAP Diversity Plus: hDFCGF Assay for Collagen I Biomarker Activity (AID 2284250); details: primary human foreskin fibroblasts
Outline: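 Readout: Collagen I by ELISA after 24 h compound treatment of primary human foreskin fibroblasts. Endpoint analysed for increases relative to DMSO; total protein by SRB in parallel wells flagged cytotoxicity.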

[17] = read-out: Interferon-inducible T-cell alpha chemoattractant (ITAC), CXCL11 (gene 6373); assay: BSK_hDFCGF_ITAC: BioMAP Diversity Plus: hDFCGF Assay for Interferon-inducible T-cell alpha chemoattractant (ITAC) Biomarker Activity (AID 2284251); details: primary human foreskin fibroblasts
Outline: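 Measured by ELISA, the chemokine level serves as the endpoint in human skin fibroblast primary cultures 24 h after compound addition. Increases relative to DMSO-treated wells define activity.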

[18] = read-out: Plasminogen activator inhibitor-1 (PAI1), SERPINE1 (gene 5054); assay: BSK_KF3CT_PAI1: BioMAP Diversity Plus: KF3CT Assay for Plasminogen activator inhibitor-1 (PAI1) Biomarker Activity (AID 2284252); details: primary human keratinocytes with fibroblasts
Outline: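 In this co-culture of primary human keratinocytes and foreskin fibroblasts, PAI-1 was measured by ELISA at 24 h and fitted upward from DMSO.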

[19] = read-out: Monocyte Chemoattractant Protein-1 (MCP1), CCL2 (gene 6347); assay: BSK_IMphg_MCP1: BioMAP Diversity Plus: IMphg Assay for Monocyte Chemoattractant Protein-1 (MCP1) Biomarker Activity (AID 2284253); details: primary human endothelial cells with macrophages
Outline: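 ELISA readout of MCP-1 at 24 hours in IMphg co-cultures of venular endothelial cells and macrophages, normalised to DMSO; parallel cultures stained with sulforhodamine B for overt cytotoxicity.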

[20] = read-out: Interleukin 17A (IL17A), IL17A (gene 3605); assay: BSK_BT_xIL17A: BioMAP Diversity Plus: BT Assay for Interleukin 17A (IL17A) Biomarker Activity (AID 2284229); details: primary human B cells with PBMC
Outline: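 Co-culture of human B cells and PBMC, dosed for 24 h in 96-well format. Secreted IL-17A measured with Luminex xMAP; gain-direction fitting against DMSO as baseline.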

Measured: AC50

Chain of Tumor necrosis factor (Homo sapiens) (P01375 whole entry, looked up): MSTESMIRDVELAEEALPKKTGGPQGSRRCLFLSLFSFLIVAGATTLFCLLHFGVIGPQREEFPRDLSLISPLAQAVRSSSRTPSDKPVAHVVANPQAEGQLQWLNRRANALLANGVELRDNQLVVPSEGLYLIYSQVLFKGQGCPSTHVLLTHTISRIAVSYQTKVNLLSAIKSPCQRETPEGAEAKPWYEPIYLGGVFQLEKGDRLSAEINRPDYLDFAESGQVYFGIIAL

O=C(F)C1(F)C(F)(F)C(F)(F)C(F)(F)C(F)(F)C1(F)F
inactive: [1] | [2] | [3] | [4] | [5] | [6] | [7] | [8] | [9] | [10] | [11] | [12] | [13] | [14] | [15] | [16] | [17] | [18] | [19]

Nc1cc([N+](=O)[O-])cc(Cl)c1O
inactive: [1] | [2] | [20] | [3] | [4] | [5] | [9] | [10] | [11] | [12] | [13]

O=C(O)C(F)(F)C(F)(F)C(F)(F)C(F)(F)C(F)(F)C(F)(F)C(F)F
active: [1] 21.8 µM | [10] 0.232 µM
inactive: [1] | [2] | [20] | [3] | [4] | [5] | [9] | [10] | [11] | [12] | [13] | [14] | [15] | [16] | [18] | [19]

CN(C(=O)C(F)(F)C(F)(F)C(F)(F)F)[Si](C)(C)C
inactive: [1] | [2] | [20] | [3] | [4] | [5] | [9] | [10] | [11] | [12] | [13] | [14] | [15] | [16] | [18] | [19]

OCC(F)(F)C(F)(F)C(F)(F)C(F)(F)C(F)(F)C(F)(F)C(F)(F)C(F)(F)CO
active: [1] 46.8 µM and 47.9 µM | [2] 48.7 µM | [3] 45.6 µM and 54 µM | [4] 47.9 µM and 45.4 µM | [5] 40.4 µM | [9] 53.8 µM and 38.5 µM | [10] 44.9 µM and 42.5 µM | [11] 54.7 µM and 46.9 µM | [12] 54.4 µM | [13] 49.1 µM | [14] 49.2 µM and 48.4 µM | [15] 12 µM | [18] 54.3 µM and 48.3 µM | [19] 50.4 µM and 51.3 µM
inactive: [5] | [12] | [13] | [15] | [16]

O=C1c2c(O)ccc(Nc3ccc(CCO)cc3)c2C(=O)c2c([N+](=O)[O-])ccc(O)c21
inactive: [2] | [20] | [3] | [11] | [12]
active: [1] 15.5 µM | [4] 20 µM | [5] 28.9 µM | [9] 35.3 µM | [10] 25.6 µM | [13] 34.1 µM

C=CC(=O)OCC(F)(F)C(F)(F)C(F)(F)COC(=O)C=C
inactive: [7] | [8] | [13] | [16]
active: [1] 9.4 µM and 9.64 µM | [2] 10.4 µM and 8.91 µM | [3] 8.9 µM and 9.3 µM | [4] 9.52 µM and 9.72 µM | [5] 9.95 µM and 11.1 µM | [6] 13.9 µM and 14.7 µM | [9] 2.89 µM and 3.25 µM | [10] 8.23 µM and 4.42 µM | [11] 9.03 µM and 9.56 µM | [12] 15.9 µM and 14.7 µM | [14] 23.2 µM and 22.2 µM | [15] 7.91 µM and 8.05 µM | [17] 733 nM and 1.58 µM | [18] 22.7 µM and 21.2 µM | [19] 37.9 µM and 36.8 µM

Cc1cnccn1
inactive: [1] | [2] | [20] | [3] | [4] | [5] | [9] | [10] | [11] | [12] | [13]

O=S(=O)(O)CCC(F)(F)C(F)(F)C(F)(F)C(F)(F)F
inactive: [1] | [2] | [20] | [3] | [4] | [5] | [9] | [10] | [11] | [12] | [13] | [14] | [15] | [16] | [18] | [19]

O=C=NCc1cccc(CN=C=O)c1
inactive: [1] | [2] | [20] | [3] | [4] | [5] | [6] | [9] | [10] | [11] | [12] | [13]

O=S(=O)(OCC(F)(F)F)C(F)(F)C(F)(F)C(F)(F)C(F)(F)F
active: [3] 3.48 µM | [17] 30 µM
inactive: [1] | [2] | [20] | [3] | [4] | [5] | [9] | [10] | [11] | [12] | [13] | [14] | [15] | [16] | [18] | [19]

C=CC(=O)OCCC(F)(F)C(F)(F)C(F)(F)C(F)(F)F
inactive: [4] | [5] | [6] | [10] | [12] | [13] | [14] | [15] | [16] | [18] | [19]
active: [1] 45.3 µM and 46.6 µM | [2] 39.6 µM and 35.5 µM | [3] 38.4 µM and 30 µM | [4] 21 µM | [9] 20.1 µM and 14.3 µM | [11] 46.6 µM and 48 µM

O=C1C=CC(=O)N1c1ccc(Cc2ccc(N3C(=O)C=CC3=O)cc2)cc1
active: [1] 3.64 µM | [2] 3.09 µM | [20] 1.99 µM | [3] 4.89 µM | [4] 3.05 µM | [5] 2.69 µM | [9] 2.45 µM | [10] 2.79 µM | [11] 4.5 µM | [12] 5.53 µM | [13] 1.99 µM
